Results reported in PubChem BioAssay AID1159580 (chemical genetic matrix, 2015).
The whole screen tested about 5,500 compounds, of which about 2,000 (36%) were called active. Roughly 18% stayed inconclusive and do not appear here. Rule as the data show it: active = normalized growth mostly below about 0.91 (no sharp cut-off); inconclusive = no clear call, values can overlap the other calls; inactive = mostly above about 0.92. The list shows a part of the results.

Assay: chemical genetic growth profiling, strain panel (AID 1159580);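 also: tested at 20 µM; growth read once vehicle control cultures reached saturation at 30 °C; 1 = growth at the plate median or of vehicle wells; lower values mean less growth of the strain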
Conditions: growth OD

Measured: normalized growth

N[C@@H](C(=O)O)[C@@H](O)[C@H](O)[C@H](O)CO
inactive: S. cerevisiae deletion strains, locus YJR066W, strain TOR1, hits give low values 0.985 | S. cerevisiae deletion strains, locus YJR075W, strain HOC1, hits give low values 1.02 | S. cerevisiae deletion strains, locus YKL009W, strain mrt4, hits give low values 1 | S. cerevisiae deletion strains, locus YKL068W, hits give low values 1.01 | S. cerevisiae deletion strains, locus YKL085W, strain MDH1 (second series), hits give low values 1.02 | S. cerevisiae deletion strains, locus YKL085W, strain MDH1, hits give low values 1.02 | S. cerevisiae deletion strains, locus YKL160W, strain elf1, hits give low values 1.03 | S. cerevisiae deletion strains, locus YKL190W, strain CNB1, hits give low values 1.01 | S. cerevisiae deletion strains, locus YKR001C, strain vps1, hits give low values 1.04 | S. cerevisiae deletion strains, locus YKR026C, strain gcn3, hits give low values 1.04 | S. cerevisiae deletion strains, locus YKR091W, strain srl3, hits give low values 1.02 | S. cerevisiae deletion strains, locus YLL001W, strain dnm1, hits give low values 1.03 | S. cerevisiae deletion strains, locus YLL026W, hits give low values 1.03 | S. cerevisiae deletion strains, locus YLL041C, strain sdh2, hits give low values 1.02 | S. cerevisiae deletion strains, locus YLR027C, strain aat2, hits give low values 1.02 | S. cerevisiae deletion strains, locus YLR039C, strain RIC1, hits give low values 1.1 | S. cerevisiae deletion strains, locus YLR058C, strain SHM2, hits give low values 1.01 | S. cerevisiae deletion strains, locus YLR102C, strain apc9, hits give low values 1.01 | S. cerevisiae deletion strains, locus YLR113W, strain HOG1, hits give low values 1.07 | S. cerevisiae deletion strains, locus YLR221C, strain rsa3, hits give low values 1.03 | S. cerevisiae deletion strains, locus YLR258W, strain gsy2, hits give low values 1.01 | S. cerevisiae deletion strains, locus YLR262C, strain YPT6 (second series), hits give low values 1.06 | S. cerevisiae deletion strains, locus YLR262C, strain YPT6, hits give low values 1.14 | S. cerevisiae deletion strains, locus YLR268W, strain sec22, hits give low values 1.04 | S. cerevisiae deletion strains, locus YLR320W, strain mms22, hits give low values 1.03 | S. cerevisiae deletion strains, locus YLR330W, strain CHS5, hits give low values 1.01 | S. cerevisiae deletion strains, locus YLR342W, strain FKS1 (second series), hits give low values 1.01 | S. cerevisiae deletion strains, locus YLR342W, strain FKS1, hits give low values 1.03 | S. cerevisiae deletion strains, locus YLR357W, strain rsc2, hits give low values 1.04 | S. cerevisiae deletion strains, locus YLR370C, strain arc18, hits give low values 1.02 | S. cerevisiae deletion strains, locus YLR371W, strain rom2, hits give low values 1.02 | S. cerevisiae deletion strains, locus YLR384C, strain iki3, hits give low values 1.02 | S. cerevisiae deletion strains, locus YLR418C, strain cdc73, hits give low values 1.01 | S. cerevisiae deletion strains, locus YML016C, strain PPZ1, hits give low values 1.01 | S. cerevisiae deletion strains, locus YML032C, strain rad52, hits give low values 0.989 | S. cerevisiae deletion strains, locus YML120C, strain ndi1, hits give low values 1.03 | S. cerevisiae deletion strains, locus YML124C, strain tub3, hits give low values 1.02 | S. cerevisiae deletion strains, locus YMR058W, strain fet3, hits give low values 1.03 | S. cerevisiae deletion strains, locus YMR078C, strain ctf18, hits give low values 1.03 | S. cerevisiae deletion strains, locus YMR125W, strain sto1, hits give low values 1.02 | S. cerevisiae deletion strains, locus YMR129W, hits give low values 1.03 | S. cerevisiae deletion strains, locus YMR205C, strain PFK2, hits give low values 1.03 | S. cerevisiae deletion strains, locus YMR223W, strain ubp8, hits give low values 1.01 | S. cerevisiae deletion strains, locus YMR231W, strain pep5, hits give low values 1 | S. cerevisiae deletion strains, locus YMR307W, strain GAS1, hits give low values 0.992 | S. cerevisiae deletion strains, locus YNL067W, strain RPL9B, hits give low values 1.01 | S. cerevisiae deletion strains, locus YNL071W, strain lat1, hits give low values 1.03 | S. cerevisiae deletion strains, locus YNL153C, strain GIM3, hits give low values 1.01 | S. cerevisiae deletion strains, locus YNL183C, strain NPR1, hits give low values 0.989 | S. cerevisiae deletion strains, locus YNL209W, strain ssb2, hits give low values 1.02 | S. cerevisiae deletion strains, locus YNL233W, strain BNI4, hits give low values 1.02 | S. cerevisiae deletion strains, locus YNL248C, strain rpa49, hits give low values 1.04 | S. cerevisiae deletion strains, locus YNL250W, strain rad50, hits give low values 1.03 | S. cerevisiae deletion strains, locus YNL271C, strain bni1, hits give low values 1.03 | S. cerevisiae deletion strains, locus YNL298W, strain CLA4, hits give low values 1.02 | S. cerevisiae deletion strains, locus YNL307C, strain MCK1, hits give low values 1.02 | S. cerevisiae deletion strains, locus YNL322C, strain KRE1 (second series), hits give low values 1.03 | S. cerevisiae deletion strains, locus YNR049C, strain mso1, hits give low values 1.04 | S. cerevisiae deletion strains, locus YNR052C, strain pop2, hits give low values 1.01 | S. cerevisiae deletion strains, locus YOL006C, strain TOP1, hits give low values 1.06 | S. cerevisiae deletion strains, locus YOL012C, strain htz1 0.92 | S. cerevisiae deletion strains, locus YOL147C, strain pex11, hits give low values 1.01 | S. cerevisiae deletion strains, locus YOR001W, strain rrp6, hits give low values 1.05 | S. cerevisiae deletion strains, locus YOR061W, strain CKA2, hits give low values 1.02 | S. cerevisiae deletion strains, locus YOR069W, strain VPS5, hits give low values 1.01 | S. cerevisiae deletion strains, locus YOR070C, strain gyp1, hits give low values 1.02 | S. cerevisiae deletion strains, locus YOR080W, strain dia2, hits give low values 1.04 | S. cerevisiae deletion strains, locus YOR083W, strain WHI5, hits give low values 1.02 | S. cerevisiae deletion strains, locus YOR106W, strain vam3, hits give low values 1.07 | S. cerevisiae deletion strains, locus YOR136W, strain idh2, hits give low values 1.02 | S. cerevisiae deletion strains, locus YOR144C, strain elg1, hits give low values 1.01 | S. cerevisiae deletion strains, locus YOR184W, strain ser1, hits give low values 1.03 | S. cerevisiae deletion strains, locus YOR231W, strain MKK1, hits give low values 1.08 | S. cerevisiae deletion strains, locus YOR265W, strain rbl2, hits give low values 1.02 | S. cerevisiae deletion strains, locus YOR270C, strain vph1, hits give low values 1.12 | S. cerevisiae deletion strains, locus YOR290C, strain snf2, hits give low values 1.02 | S. cerevisiae deletion strains, locus YOR316C, strain cot1, hits give low values 1.02 | S. cerevisiae deletion strains, locus YPL051W, strain arl3, hits give low values 1.02 | S. cerevisiae deletion strains, locus YPL055C, strain LGE1, hits give low values 1.02 | S. cerevisiae deletion strains, locus YPL078C, strain atp4, hits give low values 1.01 | S. cerevisiae deletion strains, locus YPL106C, strain sse1, hits give low values 1.01 | S. cerevisiae deletion strains, locus YPL240C, strain hsp82, hits give low values 1.02 | S. cerevisiae deletion strains, locus YPL256C, strain CLN2, hits give low values 1.03 | S. cerevisiae deletion strains, locus YPR119W, strain clb2, hits give low values 1.02 | S. cerevisiae deletion strains, locus YPR141C, strain kar3, hits give low values 1.02 | S. cerevisiae deletion strains, locus YPR163C, strain tif3, hits give low values 1.03 | S. cerevisiae deletion strains, locus YPR167C, strain met16, hits give low values 1.02 | S. cerevisiae deletion strains, strain wtn01, hits give low values 1.05 | S. cerevisiae strains, strain wild type, hits give low values 1.01
